High-throughput results (PubChem)
MITF act: MITF TRPM1 promoter activation in melanoma cells; SK-MEL-5 TRPM1-promoter luciferase, 24 h; % of positive control, neutral wells = 0; activation, % at 12.5 µM; actives 0.75% (n = 300,000); AID 588334;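 active means mean activation of at least 80% with every replicate also reaching 80%; inconclusive means mean reaches 80% but some replicate falls short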
FGF22 binding: FGF22 (human) thermal shift binding. Q9HCT0. recombinant FGF22 thermal shift, SYPRO orange fluorescence; percent of sucrose octasulfate shift, DMSO zero. activity (Tm shift, normalised), % at 9.99 µM. actives 1.5% (n = 340,000);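 active means mean Tm shift, scaled 0 neutral to 100 positive control, at about 1.3% or above, every replicate too, limit read from the data; inconclusive means no clear call, values can overlap the other calls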
Target sequence (Q9HCT0 whole entry, looked up): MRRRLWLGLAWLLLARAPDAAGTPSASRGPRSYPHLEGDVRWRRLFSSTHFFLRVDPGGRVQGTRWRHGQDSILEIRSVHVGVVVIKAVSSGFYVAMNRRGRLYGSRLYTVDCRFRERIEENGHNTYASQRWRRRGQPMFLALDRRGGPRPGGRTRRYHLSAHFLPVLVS
esBAF inh: SWI/SNF esBAF complex inhibition. AID 602393. reporter increase, % at 12.5 µM. actives 2% (n = 350,000). mouse ES cells, Bmi1-luciferase knock-in reporter, 24 h; 100% = twice the neutral-well signal; in the data active means activation above about 40%; inconclusive means no clear call, values can overlap the other calls;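 further: a rise in the Bmi1 reporter signal indicates esBAF inhibition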
AF4-AF9 inh: inhibitors of human MLL-AF4/AF9 interaction | P42568 | AlphaScreen, biotin-AF4 peptide binding to FLAG-AF9 | inhibition, % at 10 µM | actives 0.47% (n = 350,000);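 active means every replicate reaching a set inhibition limit, whatever the replicate mean, cut at about 25% in these data; inconclusive means mean inhibition reaches that limit but some replicates miss it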
Target sequence (P42568 whole entry, looked up): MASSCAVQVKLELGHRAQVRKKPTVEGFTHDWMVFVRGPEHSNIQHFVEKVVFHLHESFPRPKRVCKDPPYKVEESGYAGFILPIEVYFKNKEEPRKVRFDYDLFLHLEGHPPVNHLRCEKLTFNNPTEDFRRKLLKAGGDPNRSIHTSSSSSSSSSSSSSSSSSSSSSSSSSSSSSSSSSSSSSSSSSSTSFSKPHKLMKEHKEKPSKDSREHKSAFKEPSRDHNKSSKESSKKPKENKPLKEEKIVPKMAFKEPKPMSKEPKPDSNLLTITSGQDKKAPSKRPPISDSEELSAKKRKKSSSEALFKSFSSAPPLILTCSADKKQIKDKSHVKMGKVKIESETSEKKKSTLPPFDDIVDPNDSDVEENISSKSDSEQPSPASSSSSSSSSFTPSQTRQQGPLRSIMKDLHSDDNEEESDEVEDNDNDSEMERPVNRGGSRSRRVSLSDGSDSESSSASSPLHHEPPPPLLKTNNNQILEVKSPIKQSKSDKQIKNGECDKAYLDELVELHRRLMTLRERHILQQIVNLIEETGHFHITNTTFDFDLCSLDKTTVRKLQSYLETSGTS
SMARCA2 act: increases SMARCA2 function in MMTV reporter cells | MG213 cells, MMTV-luciferase reporter, dexamethasone, overnight | activation, % at 9.1 µM | actives 1% (n = 370,000) | AID 652017; in the data active means activation above about 7.8%
Wnt bcat act: Wnt/beta-catenin pathway activation | activation, % at 9.35 µM | Wnt/beta-catenin reporter cell assay, activator, plate reader | actives 1.2% (n = 300,000); in the data active means activation above about 30%, passing the limit was not always enough; inconclusive means no clear call, values can overlap the other calls
Ring1 derepress: de-represses Ring1 in mouse ESCs, confirming esBAF inhibition; fold change at 33 µM; AID 743176; 550 tested, under 10 active; mouse ESC E14, Ring1 mRNA RT-qPCR fold change; shares compounds with esBAF inh;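 active means Ring1 gene expression raised more than 2-fold over untreated cells in both replicates at either tested dose; inconclusive means only one replicate above 2-fold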;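 further: Ring1 transcript normalised to actin housekeeping signal by TaqMan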
Fgf4 repress: esBAF inhibition confirmed by Fgf4 repression; shares compounds with esBAF inh; mouse ESC E14, Fgf4 mRNA qPCR fold change; active compounds read low; Fgf4 expression fold change at 33 µM; actives 4% (n = 550); AID 743177;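 active means Fgf4 expression under 0.8 fold of control in both repeat measurements at one or both tested doses; inconclusive means under 0.8 fold in just a single repeat measurement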;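 further: Fgf4 transcript normalised to actin in duplex TaqMan qPCR; cells exposed to compound for 24 h before lysis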
Bmi1 derepress: esBAF inhibition confirmed by Bmi1 de-repression. shares compounds with esBAF inh. mouse ESE14 ES cells, Bmi1 mRNA qPCR fold; active compounds read high. fold change at 33 µM. 550 tested, under 10 active. AID 743180;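 active means Bmi1 expression fold change above 6 at either tested concentration, seen in replicate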;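 further: higher fold means more Bmi1 de-repression and stronger esBAF inhibition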
A549 tox SP: A549 cell cytotoxicity. plate reader. shares compounds with esBAF inh. cell viability change % (negative = cytotoxic), % at 25 µM, hits read low. 550 tested, under 10 active; call rule not given here
HepG2 cytotox SP: kills or reduces viability of HepG2 cells; shares compounds with esBAF inh; HepG2 cytotoxicity, plate reader; active compounds read low; activity change, negative = inhibition, % at 25 µM; actives 4% (n = 550); AID 743189; in the data active means activity change below about -50%
HEK293 cytotox SP: kills or reduces viability of HEK293 cells; shares compounds with esBAF inh; HEK293 cytotoxicity, plate reader; activity change, negative = inhibition, % at 25 µM, hits read low; actives 3% (n = 550); in the data active means activity change below about -38%, passing the limit was not always enough
Each line names hits and unclear results; the compound was inactive in the other large screens (follow-up assays come after a bar, where shown). This is a sample that favours compounds with a hit; in the whole collection about 4.3% have one here.

Cn1c(C(=O)N/N=C/c2ccccc2)cc2ccccc21	esBAF inh 64 (no result: MITF act) | Ring1 derepress inactive | Fgf4 repress inactive | Bmi1 derepress inactive | A549 tox SP inactive | HepG2 cytotox SP inactive | HEK293 cytotox SP inactive
CCC(=O)N1[C@@H](CO)[C@@H](c2ccccc2)[C@@H]1CN(CC)C(=O)c1ccccc1	none (no result: MITF act, SMARCA2 act, Wnt bcat act)
C(=N\N=C\c1ccccc1)/c1ccccc1	none (no result: esBAF inh)
COc1cc(-c2noc(-c3cccc(Cl)c3)n2)cc(OC)c1OC	none (no result: MITF act, FGF22 binding, AF4-AF9 inh)
O=C(NCC1CCCO1)c1ccccc1 (stereo unspecified)	none (no result: FGF22 binding, AF4-AF9 inh)
Cc1ccccc1NC(=O)c1ccc2c(c1)N(C)CCS2	esBAF inh 80 (no result: MITF act) | Ring1 derepress inactive | Fgf4 repress inactive | Bmi1 derepress inactive | A549 tox SP inactive | HepG2 cytotox SP inactive | HEK293 cytotox SP inactive
CN1CCN(C(=O)c2cnn(-c3ccccc3)c2NC(=O)c2ccc(Br)cc2)CC1	none
Clc1ccc(-c2cnnc(-c3ccccn3)n2)cc1	MITF act inconclusive, esBAF inh 83 | Ring1 derepress inactive | Fgf4 repress inactive | Bmi1 derepress inactive | A549 tox SP inactive | HepG2 cytotox SP inactive | HEK293 cytotox SP inactive
N/C(=N\OC(=O)CC1CCCCC1)c1ccccn1	MITF act 88, esBAF inh 82 (no result: Wnt bcat act) | Ring1 derepress inactive | Fgf4 repress inconclusive | Bmi1 derepress inactive | A549 tox SP inactive | HepG2 cytotox SP inactive | HEK293 cytotox SP inactive
CCn1c(SCc2ccccc2Cl)nc2ccccc21	esBAF inh 57 (no result: FGF22 binding, AF4-AF9 inh) | Ring1 derepress inactive | Fgf4 repress inactive | Bmi1 derepress inactive | A549 tox SP inactive | HepG2 cytotox SP inactive | HEK293 cytotox SP inactive
COc1ccc(-c2cnc(C(O)c3ccccc3)[nH]2)cc1 (stereo unspecified)	esBAF inh 65 (no result: MITF act) | Ring1 derepress inactive | Fgf4 repress inactive | Bmi1 derepress inactive | A549 tox SP inactive | HepG2 cytotox SP inactive | HEK293 cytotox SP inactive
CCS(=O)(=O)N1Cc2ccccc2CC1C(=O)Nc1ccc(NC(C)=O)cc1 (stereo unspecified)	none (no result: FGF22 binding, esBAF inh, AF4-AF9 inh)
O=C1CN(S(=O)(=O)c2ccccc2)C[C@@H]2[C@H](c3ccc(C4=CCCC4)cc3)[C@@H](CO)N12	none (no result: MITF act, FGF22 binding, esBAF inh, SMARCA2 act, Wnt bcat act)
C/C(=N\NC(=O)c1ccc(Cl)cc1)c1cccc(NC(=O)c2cccnc2)c1	none (no result: FGF22 binding, AF4-AF9 inh)
Cn1cccc1C(=O)NC(=O)CSc1cccc[n+]1[O-]	none (no result: FGF22 binding, AF4-AF9 inh)
COc1ccc(S(=O)(=O)Nc2ccc3c(c2)C(=O)N([C@H](C)CO)C[C@@H](C)[C@H](CN(C)C(=O)Nc2ccc(F)cc2)O3)cc1	none (no result: MITF act, SMARCA2 act, Wnt bcat act)
COc1ccc(C(=O)Nc2cc3c4c(c2)CC(=O)N4CCC3)c(OC)c1	MITF act 86, esBAF inh 67 (no result: FGF22 binding, AF4-AF9 inh, SMARCA2 act, Wnt bcat act) | Ring1 derepress inactive | Fgf4 repress inactive | Bmi1 derepress inactive | A549 tox SP inactive | HepG2 cytotox SP inactive | HEK293 cytotox SP inactive
CCN(C(=O)c1cccs1)c1nnc(-c2ccncc2)s1	esBAF inh 58 (no result: FGF22 binding, AF4-AF9 inh) | Ring1 derepress inactive | Fgf4 repress inactive | Bmi1 derepress inactive | A549 tox SP inactive | HepG2 cytotox SP inactive | HEK293 cytotox SP inactive
COc1ccc(-n2c(SCC(=O)Nc3ccc4c(c3)OCO4)nc3sc4c(c3c2=O)CCCC4)cc1	none (no result: MITF act, FGF22 binding, esBAF inh, AF4-AF9 inh, Wnt bcat act)
CNC[C@H]1Oc2ccc(NC(=O)Cc3ccccc3)cc2C(=O)N([C@H](C)CO)C[C@H]1C	none (no result: MITF act, SMARCA2 act, Wnt bcat act)
CC/C(=N\NC(=O)c1cc(C2CC2)[nH]n1)c1ccccc1	esBAF inh 56 | Ring1 derepress inactive | Fgf4 repress inactive | Bmi1 derepress inactive | A549 tox SP inactive | HepG2 cytotox SP inactive | HEK293 cytotox SP inactive
COc1ccc(NC(=O)N(C)C[C@H]2Oc3ccc(NC(=O)Cc4cn(C)c5ccccc45)cc3C(=O)N([C@H](C)CO)C[C@@H]2C)cc1	none (no result: MITF act, SMARCA2 act, Wnt bcat act)
Cc1ccc(NC(=O)C(=O)Nc2ccc(C)cn2)nc1	esBAF inh 57 | Ring1 derepress inactive | Fgf4 repress inactive | Bmi1 derepress inactive | A549 tox SP inactive | HepG2 cytotox SP inactive | HEK293 cytotox SP inactive
C[C@@H]1CN([C@@H](C)CO)C(=O)Cc2cc(NS(=O)(=O)c3cccs3)ccc2O[C@@H]1CN(C)C	none (no result: MITF act, SMARCA2 act, Wnt bcat act)
O=C(Nc1cccc2ccccc12)c1cnccn1	esBAF inh 63 (no result: FGF22 binding, AF4-AF9 inh, Wnt bcat act) | Ring1 derepress inactive | Fgf4 repress inactive | Bmi1 derepress inactive | A549 tox SP inactive | HepG2 cytotox SP inactive | HEK293 cytotox SP inactive
COc1ccccc1S(=O)(=O)N[C@H]1CC[C@@H](CCn2cc(C3CCCC3)nn2)O[C@H]1CO	none (no result: MITF act, esBAF inh, SMARCA2 act, Wnt bcat act)
Cc1ccccc1S(=O)(=O)NCC[C@@H]1CC[C@@H](NC(=O)C2CCC2)[C@@H](CO)O1	none (no result: MITF act, SMARCA2 act, Wnt bcat act)
C[C@@H](NC(=O)C[C@@H]1CC[C@H](NS(=O)(=O)c2cccc(F)c2)[C@@H](CO)O1)c1ccccc1	none (no result: MITF act, SMARCA2 act, Wnt bcat act)
Cc1cccc(NC(=O)C2C3CCCCC32)c1 (stereo unspecified)	esBAF inh 67 | Ring1 derepress inactive | Fgf4 repress inactive | Bmi1 derepress inactive | A549 tox SP inactive | HepG2 cytotox SP inactive | HEK293 cytotox SP inactive
Nc1cc2c(cc1Cl)-c1ccccc1C2	esBAF inh 108, AF4-AF9 inh 50 | Ring1 derepress inactive | Fgf4 repress inactive | Bmi1 derepress inactive | A549 tox SP inactive | HepG2 cytotox SP inactive | HEK293 cytotox SP inactive
COc1cc(/C=C/c2ccc(O)cc2)cc(OC)c1	esBAF inh 61 (no result: MITF act) | Ring1 derepress inactive | Fgf4 repress inactive | Bmi1 derepress inactive | A549 tox SP inactive | HepG2 cytotox SP inactive | HEK293 cytotox SP inactive
C=CCn1c(Cc2cccs2)nnc1SCC(=O)Nc1ccc2c(c1)OCO2	none (no result: MITF act, FGF22 binding, esBAF inh, AF4-AF9 inh, Wnt bcat act)
N/C(=N\NC(=O)c1cccc(F)c1)c1cc2ccccc2oc1=O	none
Nc1n[nH]c(N)c1N=Nc1ccc(Cl)cc1	esBAF inh 53 | Ring1 derepress inactive | Fgf4 repress inactive | Bmi1 derepress inactive | A549 tox SP inactive | HepG2 cytotox SP inactive | HEK293 cytotox SP inactive
O=C(c1cc(-c2ccccc2Cl)nc2ccccc12)N1CCOCC1	none (no result: esBAF inh)
CN1C(=O)c2cc(NC(=O)c3cscn3)ccc2OC[C@@H]2O[C@H](CC(=O)N3CCCCC3)CC[C@@H]21	none (no result: MITF act, SMARCA2 act, Wnt bcat act)
